In PubChem BioAssay AID2501 (Southern Research Specialized Biocontainment Screening …, 2010):
Screen size: about 2,200 compounds; about 1,200 (55%) were called active. The set was probably picked from earlier hits. The list shows a part of the results. Values without a mark were called inactive. Cut-off not given; nearly all actives show IC50 up to about 92 µM.

Experiment: counter assay for TAg ATPase ADP read-out – biochemical, ADP-Hunter, fluorescence, counter-screen (AID 2501);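 further: purified T antigen ATPase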;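 on inhibition: 0% = enzyme with vehicle and 100% = reference inhibitor wells; higher means more inhibition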
Settings: series mostly up to 100 µM; inhibition: at the top concentration

Compound | inhibition | IC50
O=[N+]([O-])/C=C\c1ccc(N2CCOCC2)cc1 | -8.52% | –
Cc1cc(/C=C(\C#N)C(=O)NC2CCCCCC2)c(C)n1C | -11.6% | –
Cc1cccc(-n2c(O)c(C=Nc3ccc(O)cc3)c3ccccc3c2=O)n1 | – | 3.7 µM (active)
CN(C)c1ccc(NC(=O)c2ccc(N3CCOCC3)nc2)cc1 | – | 3.34 µM (active)
Cc1ccccc1/C=C/C(=O)c1ccc([N+](=O)[O-])o1 | -26.8% | –
Cc1cc(-c2n[nH]c(=S)n2/N=C/C=C/c2ccco2)n[nH]1 | – | 97.4 µM (active)
Cc1cccc(C)c1NCC(=O)N1CCN(Cc2ccccc2)CC1 | -18.3% | –
COc1ccc(OC)c(C2C(C(=O)c3ccc(C)o3)=C(O)C(=O)N2CCN2CCOCC2)c1 (stereo not drawn) | -6.16% | –
N#C/C(=C\c1ccc(O)c(O)c1)C(=O)N1CCc2ccccc21 | – | 9.2 µM (active)
O=C(/C=C/c1ccco1)Nc1cccc(C(=O)Nc2ccccc2C(=O)O)c1 | -24.9% | –
Cc1cccc(C)c1NC(=S)Nc1ccccc1C(=O)NCc1ccco1 | 8.4% | –
COCCNC(=O)Nc1ccc2nc(-c3ccco3)c(-c3ccco3)nc2c1 | 19.3% | –
CC(C)c1ccc(CNc2nnnn2C)cc1 | -26.9% | –
CCN(CC)c1ccc(NC(=S)NC(=O)C2CCC2)cc1 | – | 7.07 µM (active)
COC(=O)CCC(=O)OC1(C)C(=O)C2=COC(c3ccc(OC)cc3)=CC2=C(Br)C1=O (stereo not drawn) | -24% | –
CCOc1cc(/C=C/c2cc(C(F)(F)F)[nH]c(=O)n2)ccc1O | – | 6.98 µM (active)
Oc1ccc(/C=N/NC(=S)Nc2cccnc2)cc1 | – | 0.9 µM (active)
Cc1ccnc(NC(=S)NC(=O)/C=C/c2ccco2)c1 | 8.26% | –
CCOC(=O)CC(=O)CSc1nc(N)c(C#N)c(-c2ccc(Cl)cc2)c1C#N | -31.3% | –
CC(C(=O)Nc1ccc(C(=O)O)c(O)c1)N1C(=O)/C(=C\c2ccco2)SC1=S (stereo not drawn) | 21% | –
CC1=C(C)CS(=O)N(S(=O)(=O)c2ccc(Cl)cc2)C1 (stereo not drawn) | 11.5% | –
O=C1c2sc3nc4n(c(=O)c3c2CCC1Br)CCCCC4 (stereo not drawn) | -6.05% | –
COc1ccc(N2CCC(CNC(=S)Nc3c(C)cc(C)cc3C)C2)cc1 (stereo not drawn) | – | 12.1 µM (active)
CNc1nn(-c2cccc(Cl)c2)nc1N | – | 9.76 µM (active)
Oc1ccc(-c2[nH]ncc2-c2cccc3cccnc23)c(O)c1 | – | 18.1 µM (active)

Compound | inhibition | IC50
FC(F)(F)c1ccc(Cl)c(-n2c(-c3cc(-c4ccco4)[nH]n3)n[nH]c2=S)c1 | 8.69% | –
O=C(Nc1ccc(Nc2ccccc2)cc1)N1CCOCC1 | – | 3.84 µM (active)
Cc1ncc(CO)c(/C=N/NC(=O)c2cc(O)c(O)c(O)c2)c1O | -352% | –
COc1cc(/C=N/n2c(-c3n[nH]c4c3CCC4)n[nH]c2=S)ccc1O | – | 5.13 µM (active)
Cc1nnc(N/N=C/c2c(O)n(-c3cccc(C(F)(F)F)c3)c(=O)c3ccccc23)[nH]c1=O | – | 8.07 µM (active)
O=C(Nc1ccc(O)cc1)/C(=C/c1ccco1)NC(=O)c1ccccc1 | – | 3.43 µM (active)
COc1cc(/C=C2\SC(N)=NC2=O)ccc1O | – | 4.85 µM (active)
Cc1[nH]n(-c2ccccc2)c(=S)c1C=Nc1ccc([N+](=O)[O-])cc1 | – | 48 µM (active)
Cc1nc2ccc(NC(=O)c3cc([N+](=O)[O-])cc([N+](=O)[O-])c3Cl)cc2s1 | -16.9% | –
CSc1ccc(CCNC(=O)C2CCCN(S(=O)(=O)N3CCOCC3)C2)cc1 (stereo not drawn) | -1.03% | –
CC1=NN(c2nc(-c3ccccc3)cs2)C(=O)C1 | – | 56 µM (active)
Nc1ccc(OC(=O)Nc2ccc(O)cc2)cc1 | – | 3.47 µM (active)
O=C(c1cccc(F)c1)N1CCC(N2CCOCC2)CC1 | 0.59% | –
CCOc1cc(/C=C2\NC(=S)N(c3c(C)n(C)n(-c4ccccc4)c3=O)C2=O)ccc1O | – | 3.07 µM (active)
COc1ccc(N2CCN(C(=O)NC3CC(=O)N(c4ccc(OC)cc4)C3)CC2)cc1 (stereo not drawn) | – | 26.8 µM (active)
Cc1ccc2c(cnn2C(=O)CCC(=O)NCc2ccccc2Cl)c1 | -16% | –
COc1cc(Cn2c(-c3ccc(O)c(OC)c3)nc3ccccc32)ccc1O | – | 0.9 µM (active)
Nc1ccc(-c2nc3cc(N)ccc3n2CCO)cc1 | – | 9.16 µM (active)
COc1cc(/C=C2\C(=N)N3N=C(S(C)(=O)=O)SC3=NC2=O)ccc1OS(=O)(=O)c1ccc(C)cc1 | – | 28.6 µM (active)
C[c-]1[c-](C)[c-](C)[c-](C)[c-]1C.[Fe].c1cc2nccc(N3CCCC3)[c-]2c1 (stereo not drawn) | – | 5.8 µM (active)
Cc1ccc2cn[nH]c2c1N | – | 6.68 µM (active)
COc1cc(/C=C2\SC(=S)N(C(Cc3ccccc3)C(=O)O)C2=O)ccc1O (stereo not drawn) | – | 6.37 µM (active)
Brc1ccc(-c2n(-c3ccccn3)c3ccccc3[n+]2-c2ccccn2)cc1 | 1.83% | –
O=C(N/N=C/c1ccc(O)c(O)c1)C1CC1 | – | 4.15 µM (active)
O=C(NCc1ccco1)/C(=C/c1ccc(C(F)(F)F)cc1)c1nc2ccccc2[nH]1 | -8.13% | –

Compound | inhibition | IC50
N#C/C(=C/c1ccc(O)c(O)c1)c1nc2ccccc2[nH]1 | – | 5.71 µM (active)
Cc1sc2nc(CSc3ccc([N+](=O)[O-])cc3)[nH]c(=O)c2c1C | -14.9% | –
Cc1nn(-c2ccc(Cl)cc2)c2[nH]c(=O)c(CNCc3ccc4c(c3)OCO4)cc12 | -5.68% | –
CCOC(=O)N1CCC(NC(=O)c2cnn3c2NC(c2ccco2)CC3C(F)(F)F)CC1 (stereo not drawn) | 12.3% | –
COc1ccccc1CNC(=O)c1ccc(CS(=O)Cc2cccc(Cl)c2)o1 (stereo not drawn) | – | 12.8 µM (active)
CC[C@H](C)[C@H](NC(=O)c1ccccc1)C(=O)Nc1ccc(S(=O)(=O)Nc2cc(C)nc(C)n2)cc1 | -9.31% | –
Oc1ccc(C2=Nn3c(nnc3-c3ccco3)SC2)cc1O | – | 4.93 µM (active)
Nc1ccc(O)c2ccccc12 | 5.37% | –
Cc1ccc(/C=C2/SC(=O)NC2=S)o1 | – | 4.25 µM (active)
COC1=C/C(=C/c2c(N)n3nc(CC(=O)N4CCCCC4)sc3nc2=O)C=CC1=O | – | 7.89 µM (active)
CC(C)c1ccc(S(=O)(=O)N2CCN(CC(=O)c3ccc(O)c(O)c3)CC2)cc1 | – | 5.79 µM (active)
O=c1ccc2cc(O)c(O)cc2o1 | – | 11.3 µM (active)
CSc1nnc(-c2ccc(O)cc2)n1C | – | 27.5 µM (active)
O=C1C=C(Nc2ccc(O)cc2)CC(c2ccco2)C1 (stereo not drawn) | – | 3.1 µM (active)
COc1cccc(C=Nc2ccc(N3CCOCC3)cc2)c1O | – | 5.29 µM (active)
c1ccc(-c2cccc(-c3ccccn3)n2)nc1 | -3.39% | –
O=C1C=CC(=O)N1c1ccc(O)cc1 | 29.8% | –
Oc1ccc(-c2nc3ncccn3c2Nc2ccc3c(c2)OCO3)cc1 | – | 5.13 µM (active)
O=C(NCCO)Nc1ccc2nc(-c3ccco3)c(-c3ccco3)nc2c1 | -158% | –
Cc1nn(CC(=O)Nc2ccc(N(C)C)cc2)c(C)c1[N+](=O)[O-] | – | 5.17 µM (active)
CCN(CC)P(=O)(C(NC(=O)OC)C(F)(F)C(F)(F)C(F)(F)C(F)F)N(CC)CC (stereo not drawn) | 0.91% | –
CCCCOC(=O)Nc1ccc(N(C)C)cc1 | – | 4.65 µM (active)
CS(=O)(=O)c1ccc(NC(=O)CCN2C(=O)C3CCCCC3C2=O)cc1 (stereo not drawn) | -26.7% | –
O=C(CCN1C(=O)/C(=C\C=C\c2ccccc2)SC1=S)Nc1ccc(C(=O)O)cc1 | -19.9% | –
CCN(CC)c1ccc(NC(=O)c2cc3c(OC)cccc3[nH]2)cc1 | 27.4% | –

Compound | inhibition | IC50
Cc1ccc(C(=O)C2CCN(CC(=O)Nc3ccc(N(C)C)cc3)CC2)cc1 | – | 6.37 µM (active)
COc1ccc(NC2CCCN(C(=O)c3ccc(C(C)=O)cc3)C2)cc1 (stereo not drawn) | – | 2.06 µM (active)
Cc1nn(C(C)C(=O)O)c2ccccc12 (stereo not drawn) | -38.8% | –
COc1cc(/C=C(\C#N)C(=O)c2ccc(O)c(O)c2)cc(I)c1O | – | 12.3 µM (active)
Cc1cc(F)ccc1S(=O)(=O)N(C(=O)c1ccncc1)c1ccc(OC(=O)c2ccncc2)cc1 | – | 48.3 µM (active)
CC(=O)NS(=O)(=O)c1ccc(NC(=S)NC(=O)Cc2ccccc2)cc1 | 20.9% | –
Cc1cc(SCC(=O)N/N=C/c2ccc(O)c(O)c2)nc2ccccc12 | – | 5.75 µM (active)
CCOC(=O)c1cc(-c2ccc(N)cc2)sc1N | – | 5.53 µM (active)
COc1cc(-c2nc3cccc(C)n3c2NCC2CCCO2)ccc1O (stereo not drawn) | – | 41.9 µM (active)
Cc1ccc(S(=O)(=O)/N=C(/Sc2ccccc2C(=O)O)c2ccccc2)cc1 | -7.39% | –
CN1CC(C(=O)O)Cc2c1ccc1ccccc21 (stereo not drawn) | – | 8.64 µM (active)
Nc1ccc(Nc2ccccc2)c(S(=O)(=O)O)c1 | – | 4.02 µM (active)
O=C(Nc1ccc(O)cc1)C1CC=CCC1 (stereo not drawn) | – | 6.87 µM (active)
O=c1cc(-c2ccc(Br)cc2)[nH][nH]1 | – | 12.3 µM (active)
O=S(=O)(Nc1ccc(O)cc1)c1cccc2cccnc12 | – | 4.75 µM (active)
O=C(O)CCCn1cc(NC(=O)COc2ccccc2[N+](=O)[O-])cn1 | -8.38% | –
Cc1ccccc1C(=O)Nc1nnc(CC(=O)N/N=C/c2cn(Cc3ccccc3)c3ccccc23)s1 | -25.4% | –
COc1cc(/C=N/NC(=O)C(C)n2nnc3ccccc32)ccc1O (stereo not drawn) | – | 3.07 µM (active)
O=C1CC(c2ccc(O)c(O)c2)Oc2cc(O)cc(O)c21 (stereo not drawn) | – | 4.23 µM (active)
CCc1ccc(OCc2nnc(SCC(=O)Nc3cccc(C(=O)N4CCOCC4)c3)o2)cc1 | -25.4% | –
COc1ccc(-c2ccc(OC(=O)NC3CCS(=O)(=O)C3)cc2)cc1 (stereo not drawn) | – | 5.8 µM (active)
COc1cc2c(cc1NC(=S)Nc1ccccc1C)oc1ccccc12 | – | 23.6 µM (active)
CC1C=CCC2C(=O)N(c3cc(Cl)ccc3O)C(=O)C12 (stereo not drawn) | -8.48% | –
